Screening results deposited in PubChem BioAssay by several laboratories.
Compounds with a hit are over-represented: about 2.6% of the library has one in this group of screens.
Jurkat NFkB inh – inhibitors of induced NF-kB luciferase reporter, primary screen, TCR NF-kB activation inhibitor project, cell-based, luminescence, uHTS; Jurkat, PMA/ionomycin-induced NF-kB luciferase reporter; inhibition, % at 4 µM; 330,000 tested, 0.53% active; AID 435003, 2010; in the data active = inhibition above about 50%
697 NFkB inh – inhibitors of PMA/ionomycin-induced NF-kB reporter, 697 cells, primary screen, B-cell NF-kB inhibitor project, cell-based, luminescence, uHTS; 330,000 tested, 0.33% active; inhibition, % at 4 µM; 697 B-cell NF-kB luciferase reporter, 16 h; AID 435022, 2010; in the data active = inhibition above about 35%
Gli-Sufu block – Gli-Sufu pathway antagonists, primary screen, luciferase luminescence, Sufu-KO-LIGHT cells, uHTS | Sufu-KO-LIGHT fibroblasts, Gli luciferase reporter luminescence | inhibition, % at 5 µM | 340,000 tested, 0.74% active | AID 588413, 2011;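 active = inhibition above about 55%, limit read from the data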;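 note: 0% = DMSO-treated cells and 100% = wells with medium but no cells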
TAG inh – inhibitors of triacylglycerol accumulation, primary screen, cell-based, uHTS, fluorescence, H9c2 | inhibition, % at 12.5 µM | AID 651582, 2012 | H9c2 cells, Nile Red lipid (TAG) fluorescence; cells loaded with 200 µM oleic acid | 230,000 tested, 0.66% active;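 active = pattern-corrected inhibition of lipid staining of at least 50% with the nuclear-stain viability signal not falling by more than 50%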;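 note: 0% = DMSO wells and 100% = triacsin C control wells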
NR2F2 inh – NR2F2 transcriptional activity inhibitors, primary screen, cell-based, luciferase reporter, HEK293T, luminescence; HEK293T NGFI-A luciferase reporter; AID 686940, 2013; COUP transcription factor 2 (Homo sapiens), P24468; 370,000 tested, 0.7% active; inhibition, % at 8.6 µM;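 active = inhibition above a per-plate cutoff, mean inhibition of test wells between control levels plus 3 SD, cut at about 38% in these data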;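 note: cells cotransfected with COUP-TFII expression vector driving the NGFI-A reporter; 0% = median of COUP-TF2 test wells and 100% = reporter-only cells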
Target sequence (P24468 whole entry, looked up): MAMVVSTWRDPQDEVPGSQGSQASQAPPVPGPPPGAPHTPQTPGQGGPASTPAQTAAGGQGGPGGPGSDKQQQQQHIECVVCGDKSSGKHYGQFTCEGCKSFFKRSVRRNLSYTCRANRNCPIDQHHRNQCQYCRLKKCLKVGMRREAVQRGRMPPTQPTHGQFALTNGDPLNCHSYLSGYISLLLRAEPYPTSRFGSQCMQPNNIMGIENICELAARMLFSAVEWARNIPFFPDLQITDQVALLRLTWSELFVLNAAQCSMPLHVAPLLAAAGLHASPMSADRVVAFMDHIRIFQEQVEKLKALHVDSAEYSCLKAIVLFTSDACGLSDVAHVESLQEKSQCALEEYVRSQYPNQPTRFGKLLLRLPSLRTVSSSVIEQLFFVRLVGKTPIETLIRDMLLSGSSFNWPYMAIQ
Cardio protect – cardioprotection against H2O2-induced cell death, primary screen, uHTS, H9c2 cells, ATPLite luminescence | 360,000 tested, 0.63% active | H9c2 cardiomyocytes, H2O2 injury protection, 2 h | AID 588492, 2011 | protection from H2O2 cell death, % at 20 µM;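 active = compounds giving at least 50% protection of heart cells from peroxide-induced death in the single-dose screen, raw or plate-pattern-corrected value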;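 note: 0% = DMSO wells with peroxide and 100% = DMSO wells without peroxide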
Jurkat NFkB conf – PMA/ionomycin-induced NF-kB reporter inhibitors, Jurkat retest, confirmation, T-cell NF-kB inhibitor project, cell-based, luminescence, single concentration. shares compounds with Jurkat NFkB inh. Jurkat NF-kB luciferase, 16 h. inhibition, % at 4 µM. 2,700 tested, 27% active. AID 435020, 2010;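 active = inhibition reaching about 45% at 4 µM in either replicate, limit read from the data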;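 note: plate controls were PMA/ionomycin stimulated DMSO wells for no effect and unstimulated DMSO wells for full effect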
The depositor's hits bear a star; . = not tested or not shown.

SMILES	Jurkat NFkB inh	697 NFkB inh	Gli-Sufu block	TAG inh	NR2F2 inh	Cardio protect	Jurkat NFkB conf
N#Cc1ccc(/C=C2\CC3(OC(=O)c4ccc(Cl)cc4)CCCN2C3)cc1 (stereo not drawn)	.	.	.	.	20	.	.
COc1ccc(OC)c(C2CC(=O)c3c([nH]c(C(=O)OC(C)C)c3C)C2)c1 (stereo not drawn)	60*	-19	.	.	9	32	58*
COc1ccc2ccccc2c1C=Nn1c(-c2n[nH]c3c2CCC3)n[nH]c1=S	.	.	.	.	-3	.	.
COc1ccc(/C=C2\CC3(OC(=O)c4ccccc4)CCCN2C3)cc1 (stereo not drawn)	.	.	.	.	6	.	.
COC(=O)C1CN(Cc2ccc(OC)cc2)CCS(=O)(=O)N1Cc1cn(Cc2ccc(C)cc2)nn1 (stereo not drawn)	.	.	.	.	22	.	.
CCOc1ccc(Cc2c(Cl)nc(SC)nc2N(C)C)cc1	60*	-70	8	.	8	-6	27
CCOc1ccc(-n2c(SCC(=O)Nc3ccc(S(=O)(=O)Nc4nccs4)cc3)nnc2-c2ccc(C(C)(C)C)cc2)cc1	.	.	.	.	2	.	.
Cc1cc(NCCCn2ccnc2)n2ncc(-c3ccc(Cl)cc3)c2n1	-215	-168	-17	.	-30	-4	-101
O=C(Nc1ccc2c(c1)OCO2)c1cc2nc(C3CC3)cc(C(F)(F)F)n2n1	.	.	-2	.	.	-2	.
Cc1ccc(Nc2nc(-c3ccc(F)cc3)cs2)nc1	-175	-187	-81	10	-47	-13	-81
COc1ccc(-c2cc(C(=O)N3CCCCCC3)c3ccccc3n2)cc1OC	.	.	.	-4	0	0	.
Cc1ccccc1-c1cc(-c2ccccc2O)on1	-193	-98	13	.	-54	-15	-128
CCN(CC)c1ccc2c(c1)OC(N)=C(C#N)C2c1cccnc1 (stereo not drawn)	56*	31	62*	34	-4	3	6
COc1c(O)cc2oc(-c3ccc(O)cc3)cc(=O)c2c1O	-66	-47	-79	-3	-68	-7	.
CCOC(=O)c1ccc2c(c1)nc(-c1ccccn1)n2CC	-166	-168	-18	.	-43	-19	-56
OC(CN1C2=NCCN2c2ccccc21)c1ccc2c(c1)OCO2 (stereo not drawn)	63*	-1	2	6	30	33	12
Cc1cc(SCC(=O)c2ccc(O)c(O)c2)n2nc(C)c(-c3ccccc3)c2n1	20	0	10	26	-10	71*	.
CCOC(=O)C(C)Oc1cccc2c(=O)n(CC(=O)NCc3ccc(F)cc3)ccc12 (stereo not drawn)	73*	-8	25	32	-8	-5	48*
CCC(C)C(=O)Nc1ccc(S(=O)(=O)N2CCCC2)cc1 (stereo not drawn)	-5	6	-45	.	9	4	.
COc1ccc(C(=O)NC2CCCc3ccccc32)cc1[N+](=O)[O-] (stereo not drawn)	54*	-27	1	.	12	-3	23
O=C(NCCC1=CCCCC1)C1CCN(S(=O)(=O)N2CCCC2)CC1	-5	5	-1	-7	18	3	.
CCc1sc(C(=O)N2CCc3ccccc32)cc1C	-192	-167	-112	-8	-41	-16	-102
COc1ccc(Nc2nc(N3CCCC3)c3ccccc3n2)cc1	58*	-24	50	-22	22	-26	20
CSc1nc(Oc2ccc3ccccc3c2)c2sccc2n1	64*	-34	-16	-77	-10	-9	31
O=[N+]([O-])c1ccccc1OCc1nc(-c2cccs2)no1	-162	-166	-117	-2	-46	-4	-121
SMILES	Jurkat NFkB inh	697 NFkB inh	Gli-Sufu block	TAG inh	NR2F2 inh	Cardio protect	Jurkat NFkB conf
Nc1nc(-c2cccnc2)nc2sc3c(c12)CCCC3	-159	-158	-105	.	-105	-10	-53
COc1cc(OC)cc(C(=O)NCC(=O)N2CC=C(c3ccccc3)CC2)c1	70*	-44	-13	15	4	19	14
CCC(=O)NC(=S)Nc1ccc(-c2nc3ccccc3s2)cc1	-152	-184	-65	13	-36	-17	-83
O=C(c1cn(Cc2ccccc2)nc1-c1ccccc1)N1CCN(c2ccccn2)CC1	53*	-37	-6	14	-3	-1	39
COC(=O)C1CN(Cc2cn(CCC3OCCO3)nn2)CCS(=O)(=O)N1Cc1ccc(Cl)cc1 (stereo not drawn)	.	.	.	.	15	.	.
Cc1cc(NC(=O)CSc2nc(C(C)(C)C)nc3ccccc23)no1	57*	-62	2	-13	29	-8	20
CCOC(=O)CSc1nc2cc(OC)ccc2cc1C#N	-207	-190	1	-4	-57	-10	-88
O=C(/C=C/c1ccco1)Nc1nc(-c2ccc(F)c(F)c2)cs1	-6	-96	58*	.	.	.	.
CCSc1nc2ccccc2n1C(=O)/C=C\c1ccc(OC)c(OC)c1	53*	-136	0	21	10	7	42
O=C(c1ccccc1-c1ccccc1)N1CCN(c2ccccn2)CC1	69*	-21	5	.	4	3	41
N/C(=N\OC(=O)c1ccc(Cl)cc1)c1ccn[nH]1	-166	-155	-79	2	-39	-19	-59
COc1ccc(S[C@]2(C(=O)N3CCN(c4ncccn4)CC3)CC(=O)N(C(=O)c3ccccc3)[C@@H]2c2ccc(OC)cc2)cc1	.	.	.	.	7	.	.
O=C(Nc1nc(-c2nc3ccccc3s2)cs1)C1CC1	-171	-187	-157	17	-30	-17	-111
N#CCC(CNc1ncc(C(F)(F)F)cc1Cl)OC(=O)c1ccc(Cl)cc1Cl (stereo not drawn)	70*	-5	10	.	14	-16	11
CCn1c(Cc2cccs2)nnc1SCC(=O)Nc1cccc2ccccc12	.	.	.	.	2	.	.
CCOC(=O)C1=C(C(=O)OCC)C2N(Cc3ccc(Br)cc3)c3ccccc3[C@@]23C[C@@H](C(=O)OC)N(S(=O)(=O)c2ccc(F)cc2)C3=N1 (stereo partly drawn)	.	.	.	.	-4	.	.
Cc1nn(CC(=O)NC2(C)CCS(=O)(=O)C2)c(C)c1S(=O)(=O)N(C)C (stereo not drawn)	57*	1	3	3	-8	9	14
COc1ccc(CN2C(=O)c3ccnn3CC2(C)c2nnnn2-c2c(C)cccc2C)cc1 (stereo not drawn)	.	.	.	.	6	.	.
COc1ccc(Cn2cc(CN3[C@@H](Cc4ccccc4)COc4cc(Br)ccc4S3(=O)=O)nn2)cc1	.	.	.	.	10	.	.
CCc1ccc(-c2cc(C(=O)N/N=C/c3c[nH]c4ccccc34)[nH]n2)cc1	60*	-47	-30	33	-36	-8	-11
